# Results from PubChem BioAssay.
# Values joined by “and” are separate entries in the source; they are usually repeats but may differ in a detail not shown here. Equal entries are not always repeated. Active and inactive are the calls of the source.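 How the source made its calls, unless noted: active means compounds whose cell count with miR-34 switched on is under 0.7 times the count with it off; inactive means the rest.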
# Assays:
# [1] = hESC survival regulators, cell-based (AID 493140; call rule not given here;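 further: cells exposed to compounds for four days before counting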); conditions: human embryonic stem cell survival screen; stronger effect = higher value
# [2] = liver-stage malaria parasite growth inhibition, primary screen, cell-based, HepG2, luciferase luminescence, HepG2 viability (AID 624349; in the data active means parasite load remaining mostly below about 12%, no sharp cut-off; inactive means mostly above about 10%;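 further: 100% = mean of DMSO negative control wells on the same plate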); conditions: P. berghei liver stage in HepG2, luciferase luminescence, concentration not given here; parasite load remaining: stronger effect = lower value; viability: measured here: HepG2 viability without parasites
# [3] = stimulators of nuclear beta-catenin in C2C12, primary screen, imaging, WNT3A-conditioned medium, mouse C2C12, NPC library (AID 1117326; in the data active means nuclear beta-catenin stimulation mostly above about 4.2%, no sharp cut-off; inactive means mostly below about 10%); conditions: stronger effect = higher value
# [4] = stimulators of insulin release from INS-1E, primary screen, cell-based, 5 mM glucose, NPC library (AID 1117329;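 active means compound raises insulin release from rat beta cells at 5 mM glucose, no numeric limit stated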); conditions: rat INS-1E insulin secretion, at 10 µM, stronger effect = higher value
# [5] = growth inhibition of GSK3B-pretreated HCT116 cells – cell-based, CellTiter-Glo, 0.2 to 20 µM (AID 1117336;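 active means compounds lowering colon cancer cell viability after pretreatment blocking the GSK3B kinase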); conditions: HCT116 viability after GSK3B inhibitor, at 20 µM, stronger effect = higher value
# [6] = inhibition of endothelial tube formation, primary screen, imaging, VEGF stimulated, CD31 staining, tube area, NPC library (AID 1117340;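 active means compound that reduces growth-factor-driven endothelial tube area in a mixed cell culture, no cutoff stated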); conditions: VEGF-stimulated ADSC/ECFC co-culture, at 10 µM, stronger effect = higher value
# [7] = glucagon-like peptide 1 release enhancers, primary assay, NCI-H716 cell line, NPC library (AID 1117341;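 active means compound raises GLP1 secretion from the human gut endocrine cells, with no numeric limit stated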); conditions: NCI-H716 cells, at 10 µM, stronger effect = higher value
# [8] = HCT116 colon cancer cell growth inhibition, primary screen, CellTiter-Glo luminescence, NPC library (AID 1117342;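 active means compounds that lower survival of HCT116 colon cancer cells in the luminescence readout, no numeric limit stated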); conditions: at 20 µM (top of the series)
# [9] = CellTiter-Glo luminescent readout of SW480 viability loss, NPC library primary (AID 1117343;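 active means compounds that lower viability of the colon cancer cells in the luminescence readout, with no numeric limit stated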); conditions: CellTiter-Glo luminescence; at 20 µM (top of the series) unless noted
# [10] = decreased DLD-1 cellular survival, CellTiter-Glo luminescent readout, NPC compound collection, primary HTS (AID 1117346;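 active means compounds that lower survival of DLD-1 colon cancer cells in the luminescence readout, no cutoff given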); conditions: DLD-1 viability, CellTiter-Glo luminescence; at 20 µM (top of the series)
# [11] = differential killing of epithelial or mesenchymal cells, primary screen, imaging, PC-3E GFP, TEM4-18 mCherry, co-culture (AID 1345086;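 active means compounds killing one labelled cell type while sparing the other, by normalised counts and ratio limits, not self-fluorescent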;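 on all read-outs here: cells exposed to compound for 72 h before imaging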;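 on red/green cell ratio (normalised): normalised mesenchymal count divided by normalised epithelial count so high means epithelial killing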); conditions: imaging cell counts, at 1 µM; for red/green cell ratio (normalised): actives lie on both sides, counts scaled to control wells, 1 = unselective
# [12] = sensitizers of A549 cells to miR-34 induction, primary screen, imaging, A549 dox-inducible miR-34, nuclei and caspase counts (AID 1347080); conditions: A549 miR-34 inducible, Hoechst nuclei count, 48 h
# [13] = survival rescue of mitochondrial mutant cells in low glucose, primary screen, MELAS cybrids, Rieske KO mouse fibroblasts, CellTiter-Glo (AID 1508586;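 active means mean z-score across replicates of 1.96 or higher in either the MELAS or the Rieske mutant cell line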;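 further: z relative to plate mean and SD of compound and empty wells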)
# [14] = biological target: NAD(+) hydrolase SARM1 (Homo sapiens) (UniProt Q6SZW1); test: SARM1 TIR NADase inhibitors, cell lysate, NAD-Glo luminescence (AID 1508614;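 active means compound whose remaining NAD level is above about 45 nM, limit read from the data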); conditions: SAM-TIR HEK293T lysate NADase, at 1 µM, stronger effect = higher value
# NAD(+) hydrolase SARM1 (Homo sapiens), sequence (Q6SZW1 whole entry, looked up): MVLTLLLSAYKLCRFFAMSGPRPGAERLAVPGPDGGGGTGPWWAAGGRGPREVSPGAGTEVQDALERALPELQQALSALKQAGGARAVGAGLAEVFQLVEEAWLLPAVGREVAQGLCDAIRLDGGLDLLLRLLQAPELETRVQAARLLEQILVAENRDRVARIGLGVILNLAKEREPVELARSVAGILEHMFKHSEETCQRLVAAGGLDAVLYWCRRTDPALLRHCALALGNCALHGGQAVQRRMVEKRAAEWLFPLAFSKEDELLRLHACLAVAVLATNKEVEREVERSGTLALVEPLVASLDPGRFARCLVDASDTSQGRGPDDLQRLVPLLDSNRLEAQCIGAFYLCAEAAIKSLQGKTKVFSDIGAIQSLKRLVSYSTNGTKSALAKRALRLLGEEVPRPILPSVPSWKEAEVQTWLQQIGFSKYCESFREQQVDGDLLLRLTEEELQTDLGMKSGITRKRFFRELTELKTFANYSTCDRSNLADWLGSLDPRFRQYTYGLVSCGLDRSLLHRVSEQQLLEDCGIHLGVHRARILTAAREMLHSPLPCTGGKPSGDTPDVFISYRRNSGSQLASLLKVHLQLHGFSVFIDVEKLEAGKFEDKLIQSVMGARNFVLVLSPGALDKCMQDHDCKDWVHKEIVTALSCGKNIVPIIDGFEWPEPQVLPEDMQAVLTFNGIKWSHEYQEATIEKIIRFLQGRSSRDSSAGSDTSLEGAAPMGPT
# [15] = measured here: epithelial PC-3E GFP cell survival
# [16] = measured here: mesenchymal TEM4-18 mCherry cell survival
# [17] = stronger effect = lower value, cell number ratio, induced over uninduced
# [18] = measured here: relative caspase fold change +Dox/-Dox
# [19] = measured here: total cells with miR-34 induction, stronger effect = lower value
# [20] = measured here: total cells without miR-34 induction
# [21] = MELAS cybrid survival, CellTiter-Glo 48 h, stronger effect = higher value
# [22] = Rieske KO mouse fibroblast survival, CellTiter-Glo 72 h
smiles,measurement,setting,value
CN(C(=O)C(Cl)Cl)c1ccc(OC(=O)c2ccco2)cc1,survival,[1],6 (inactive)
same,parasite load remaining,[2],89.8% (inactive) and 59.5% (inactive)
same,viability,[2],98.9% and 106%
same,nuclear beta-catenin stimulation,[3]; at 10 µM,16.4% (inactive)
same,nuclear beta-catenin stimulation,"[3]; stimulation, at 2 µM",2.6%
same,insulin secretion stimulation,[4],0.3% (inactive)
same,viability decrease,[5],-11.8% (inactive)
same,tube area decrease,[6],13.6% (inactive)
same,GLP1 secretion stimulation,[7],0.9% (inactive)
same,inhibition of viability,[8],-9.5% (inactive)
same,viability decrease (inhibition),[9],4.3% (inactive)
same,viability decrease (inhibition),[10],-2.6% (inactive)
same,red/green cell ratio (normalised),[11],1.01 (inactive)
same,normalised cell number,[11]; [15],0.98
same,normalised cell number,[11]; [16],0.99
same,fold change,[12]; [17],0.855 (inactive) and 0.819 (inactive)
same,fold change,[12]; [18],1.35 and 4.27
same,cell count,[12]; [19],9270 and 10300
same,cell count,[12]; [20],10800 and 12500
same,z-score,[13]; [21],0.57 (inactive)
same,z-score,[13]; [22],-0.472
same,remaining NAD,[14],10 nM (inactive)
Oc1c(I)cc(Cl)c2cccnc12,survival,[1],4.42 (inactive)
same,parasite load remaining,[2],11.3% (inactive) and 21.8% (inactive)
same,viability,[2],89.4% and 95.4%
same,nuclear beta-catenin stimulation,[3]; at 10 µM,55.7% (active)
same,nuclear beta-catenin stimulation,"[3]; stimulation, at 2 µM",6%
same,insulin secretion stimulation,[4],-0.1% (inactive)
same,viability decrease,[5],82% (active)
same,tube area decrease,[6],110% (active)
same,GLP1 secretion stimulation,[7],-5% (inactive)
same,inhibition of viability,[8],81.2% (active)
same,viability decrease (inhibition),[9],127% (active)
same,viability decrease (inhibition),[10],97.8% (active)
same,red/green cell ratio (normalised),[11],1 (inactive)
same,normalised cell number,[11]; [15],0.99
same,normalised cell number,[11]; [16],0.99
same,fold change,[12]; [17],1.06 (inactive) and 0.786 (inactive)
same,fold change,[12]; [18],0.681 and 1.8
same,cell count,[12]; [19],5310 and 5470
same,cell count,[12]; [20],5010 and 6960
same,z-score,[13]; [21],0.113 (inactive)
same,z-score,[13]; [22],-0.741
same,remaining NAD,[14],10 nM (inactive)
O=C(O)c1cc(-c2ccccc2)nc2ccccc12,nuclear beta-catenin stimulation,[3]; at 10 µM,2.1% (inactive)
same,nuclear beta-catenin stimulation,"[3]; stimulation, at 2 µM",0.6%
same,insulin secretion stimulation,[4],-1.6% (inactive)
same,viability decrease,[5],5.55% (inactive)
same,tube area decrease,[6],1.3% (inactive)
same,GLP1 secretion stimulation,[7],4.2% (inactive)
same,inhibition of viability,[8],-8.1% (inactive)
same,viability decrease (inhibition),[9],27.9% (inactive)
same,viability decrease (inhibition),[10],8.8% (inactive)
same,red/green cell ratio (normalised),[11],0.87 (inactive)
same,normalised cell number,[11]; [15],0.9
same,normalised cell number,[11]; [16],0.78
same,fold change,[12]; [17],0.909 (inactive) and 0.965 (inactive)
same,fold change,[12]; [18],0.94 and 1.19
same,cell count,[12]; [19],8690 and 8580
same,cell count,[12]; [20],9560 and 8890
same,z-score,[13]; [21],-0.261 (inactive)
same,z-score,[13]; [22],-0.139
same,remaining NAD,[14],10 nM (inactive)
CCC1NC(=O)c2cc(S(N)(=O)=O)c(Cl)cc2N1 (stereo not given),survival,[1],5.17 (inactive)
same,parasite load remaining,[2],89.6% (inactive)
same,viability,[2],77.9%
same,nuclear beta-catenin stimulation,[3]; at 10 µM,1.2% (inactive)
same,nuclear beta-catenin stimulation,"[3]; stimulation, at 2 µM",2.9%
same,insulin secretion stimulation,[4],-1.7% (inactive)
same,viability decrease,[5],-8.4% (inactive)
same,tube area decrease,[6],2.1% (inactive)
same,GLP1 secretion stimulation,[7],8.6% (inactive)
same,inhibition of viability,[8],-5.7% (inactive)
same,viability decrease (inhibition),[9],-10.9% (active)
same,viability decrease (inhibition),[10],-14% (inactive)
same,red/green cell ratio (normalised),[11],0.98 (inactive)
same,normalised cell number,[11]; [15],1.22
same,normalised cell number,[11]; [16],1.2
same,fold change,[12]; [17],0.92 (inactive)
same,fold change,[12]; [18],0.404
same,cell count,[12]; [19],8110
same,cell count,[12]; [20],8810
same,z-score,[13]; [21],-1.3 (inactive)
same,z-score,[13]; [22],-1.37
same,remaining NAD,[14],10 nM (inactive)
